Experiment [1] is described as follows: Tanguay_ZF_120hpf_SOMI_legacy: (Legacy) Oregon State University Tanguay Lab 120 Hour Post-fertilization zebrafish Assay for Somite Malformation (AID 2283647). The procedure, abridged: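 Read-out: presence or absence of somite malformation in 120 hpf larvae, gain-of-signal relative to DMSO baseline. Embryos lacked chorion (pronase, 4 hpf) and were exposed statically from 6 hpf at 28C; dead larvae not scored.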

Experiment [2] is described as follows: Tanguay_ZF_120hpf_PFIN_legacy: (Legacy) Oregon State University Tanguay Lab 120 Hour Post-fertilization zebrafish Assay for Pectoral Fin Malformation (AID 2283648).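 Also: each larva judged yes or no for fin defect by brightfield with dead larvae skipped.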 The procedure, abridged: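 Pectoral fin malformation was recorded as a binary endpoint at 120 hpf in wild-type Tropical 5D larvae, which had been dechorionated and exposed statically from 6 hpf at 28C in 0.64% DMSO. Dead embryos were excluded.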

The nature of experiment [3]: Tanguay_ZF_120hpf_CFIN_legacy: (Legacy) Oregon State University Tanguay Lab 120 Hour Post-fertilization zebrafish Assay for Caudal Fin Malformation (AID 2283649). The procedure, abridged: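 Binary presence or absence of caudal fin malformation at 120 hpf, read by brightfield microscopy, with DMSO as baseline. Larvae came from 5D wild-type embryos exposed statically from 6 hpf at 28C after pronase dechorionation.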

Experiment [4] is described as follows: Tanguay_ZF_120hpf_PIG_legacy: (Legacy) Oregon State University Tanguay Lab 120 Hour Post-fertilization zebrafish Assay for Pigmentation Malformation (AID 2283650). The procedure, abridged: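 Pigment malformation recorded as a binary call at 120 hpf in zebrafish (Tropical 5D) exposed singly from 6 hpf after pronase dechorionation. Static, sealed, 28C exposure, 0.64% DMSO; mortality excludes scoring; positive-direction fit against DMSO.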

Experiment [5] in a line: Tanguay_ZF_120hpf_CIRC_legacy: (Legacy) Oregon State University Tanguay Lab 120 Hour Post-fertilization zebrafish Assay for Circulatory Malformation (AID 2283651). The procedure, abridged: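 Binary circulatory malformation call at 120 hpf by brightfield imaging of zebrafish larvae; chorion removed at 4 hpf, static exposure from 6 hpf in sealed dark plates at 28C, final DMSO 0.64%; non-mortality endpoints skipped if embryo died.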

Experiment [6] is described as follows: Tanguay_ZF_120hpf_SWIM_legacy: (Legacy) Oregon State University Tanguay Lab 120 Hour Post-fertilization zebrafish Assay for Swim Bladder Malformation (AID 2283654).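 Also: swim bladder malformation in each larva scored yes or no under brightfield.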 The method, boiled down:
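Scoring is binary for swim bladder defects at 120 hpf, by brightfield inspection of zebrafish larvae. Embryos were exposed singly from 6 hpf after pronase dechorionation, at 28C with 0.64% DMSO; mortality excluded scoring.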

Experiment [7] in a line: Tanguay_ZF_120hpf_TRUN_legacy: (Legacy) Oregon State University Tanguay Lab 120 Hour Post-fertilization zebrafish Assay for Truncated Body (AID 2283655). The procedure, abridged:
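Truncated body is recorded as a binary endpoint at 120 hpf by brightfield imaging of wild-type 5D larvae. Exposure runs statically from 6 hpf at 28C with 0.64% DMSO; embryos dying earlier are not scored.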

Experiment [8] can be described thus: Tanguay_ZF_120hpf_NC_legacy: (Legacy) Oregon State University Tanguay Lab 120 Hour Post-fertilization zebrafish Assay for Notochord and Tail Malformation (AID 2283656). The method, boiled down:
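Binary scoring of notochord distortion by brightfield microscopy; embryos dying were not scored. Wild-type Tropical 5D embryos, chorion removed, exposed singly and statically from 6 to 120 hpf, 28C, sealed, 0.64% DMSO.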

Read-out in experiment [9]: xenobiotic metabolism (CYP1A1), CYP1A1 (gene 1543)
As to the kind of experiment: CLD_CYP1A1_6hr: CellzDirect (CLD) Gene Expression Assay for xenobiotic metabolism (CYP1A1) at 6 hours (AID 2283661).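 As to AC50: potency for transcript induction above DMSO vehicle baseline.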 The method, boiled down: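 Read-out 6 h post-dose: qNPA chemiluminescent quantitation of transcript induction against 0.2% DMSO. Cells were cultured primary human hepatocytes from two separate donor preparations; phase-contrast morphology annotated apparent cytotoxicity.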

Read-out in experiment [10]: xenobiotic metabolism (CYP1A2), CYP1A2 (gene 1544)
As to the kind of experiment: CLD_CYP1A2_6hr: CellzDirect (CLD) Gene Expression Assay for xenobiotic metabolism (CYP1A2) at 6 hours (AID 2283663).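 As to AC50: potency is for induction meaning a rise in mRNA above DMSO.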 The procedure, abridged: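 mRNA levels quantified by quantitative nuclease protection assay with chemiluminescence, 6 h after dosing human primary hepatocyte cultures (two donors) across several concentrations, vehicle 0.2% DMSO. Induction fitted upward versus DMSO; phase-contrast cytotoxicity annotated.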

The nature of experiment [11]: Tanguay_ZF_120hpf_TR_legacy: (Legacy) Oregon State University Tanguay Lab 120 Hour Post-fertilization zebrafish Assay for Touch Response (AID 2283667). The method, boiled down:
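Binary touch-response endpoint in larvae at 120 hpf after static waterborne exposure from embryo stage (28°C, 0.64% DMSO vehicle, 5 uM trimethyltin chloride as positive control); embryos dead at 24 or 120 hpf excluded; fitted as gain versus DMSO.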

Read-out in experiment [12]: ABC Transporter (ABCB1), ABCB1 (gene 5243)
As to the kind of experiment: CLD_ABCB1_6hr: CellzDirect (CLD) Gene Expression Assay for ABC Transporter (ABCB1) at 6 hours (AID 2283659).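 Also: hits raise ABCB1 transcript above the DMSO vehicle baseline.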 The procedure, abridged: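 ABCB1 transcript measured by quantitative nuclease protection assay, chemiluminescent read-out, 6 h after dosing human hepatocyte cultures (0.2% DMSO vehicle, daily redosing). Activity fitted as increase over DMSO baseline; cytotoxicity flagged by phase-contrast morphology.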

Read-out in experiment [13]: Broad substrate specificity ATP-binding cassette transporter ABCG2 (Homo sapiens) (UniProt Q9UNQ0)
The experiment in a line: CLD_ABCG2_6hr: CellzDirect (CLD) Gene Expression Assay for ABC Transporter (ABCG2) at 6 hours (AID 2283660). The method, boiled down: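 ABCG2 mRNA induction measured by qNPA chemiluminescence in human primary hepatocyte cultures, 6 h post-dose. Chemicals tested at several concentrations against a 0.2% DMSO vehicle; positive-direction fit relative to DMSO.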

Experiment [14] relates to Thyroperoxidase (TPO), gene 54314. The experiment in a line: CCTE_Simmons_AUR_rTPO: CCTE's Amplex UltraRed Assay for Thyroperoxidase (TPO) Inhibition, Simmons Lab (AID 2283662).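 Also: potency for loss of signal meaning inhibition of peroxidase activity.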 The procedure, abridged:
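Endpoint is decreased Amplex UltraRed fluorescence after a 30-min, 37C reaction of rat thyroid microsomes with 300 uM H2O2. Eight test concentrations (5 nM–87.5 uM final) in 0.5% DMSO, three biological replicates each.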

A short description of experiment [15]: CCTE_Simmons_CellTiterGLO_HEK293T: Viability Assessment in CCTE's Assays for Thyroperoxidase (TPO) Inhibition, Simmons Lab (AID 2283665). The method, boiled down: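 Luciferase-coupled ATP content after 24 h exposure gives viability; 8-point series from 5 nM to 87.5 uM final in 0.5% DMSO. Human HEK293T cells, 1% FBS medium, three biological replicates, dichlone positive control.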
On the technique in general: Cellular ATP, detected with luciferase, serves as a proxy for viable cell number.

Results filed as inconclusive are left out. Calls of active or inactive are those of the source. The calls were made as follows: active = hit-call score of the fitted dose curve at least 0.9, where 1 is the maximum; inconclusive = response in the unintended direction; inactive = score below 0.9.

Sequence of Broad substrate specificity ATP-binding cassette transporter ABCG2 (Homo sapiens) (Q9UNQ0 whole entry, looked up): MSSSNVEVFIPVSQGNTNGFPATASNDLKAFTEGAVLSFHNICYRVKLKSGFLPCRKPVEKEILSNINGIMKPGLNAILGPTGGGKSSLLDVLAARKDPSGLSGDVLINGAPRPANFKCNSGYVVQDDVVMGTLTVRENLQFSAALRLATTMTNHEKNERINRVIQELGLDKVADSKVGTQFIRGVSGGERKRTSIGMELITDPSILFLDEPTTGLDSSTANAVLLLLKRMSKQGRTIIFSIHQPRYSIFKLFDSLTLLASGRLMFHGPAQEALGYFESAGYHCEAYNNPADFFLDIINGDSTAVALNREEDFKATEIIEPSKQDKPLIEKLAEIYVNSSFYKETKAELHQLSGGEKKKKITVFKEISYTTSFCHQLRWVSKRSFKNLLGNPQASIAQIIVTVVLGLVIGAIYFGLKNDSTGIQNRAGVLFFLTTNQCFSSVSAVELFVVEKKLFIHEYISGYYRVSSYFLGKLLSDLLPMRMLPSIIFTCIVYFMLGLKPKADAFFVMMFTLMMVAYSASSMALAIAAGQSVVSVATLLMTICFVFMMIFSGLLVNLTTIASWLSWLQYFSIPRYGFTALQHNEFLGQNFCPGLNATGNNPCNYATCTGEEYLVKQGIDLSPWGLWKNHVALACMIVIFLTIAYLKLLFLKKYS

As for `Cc1cc(C)nc(Nc2ccccc2)n1`, the compound was classed as inactive in [1], in [2], in experiment [3], in experiment [4], in [5] and in experiment [6]. The compound was called inactive in experiment [7], in experiment [8] and in experiment [11]. The half-maximal activity concentration (AC50) in [9] and in experiment [10] was 3.97 µM (active) in each case.

Take `CCOc1nc(F)cc2nc(S(=O)(=O)Nc3c(Cl)cccc3Cl)nn12`: the outcome in [1], in experiment [2], in experiment [3], in [4], in experiment [5] and in experiment [6] was inactive. In addition, the result in experiment [7], in experiment [8], in experiment [12], in [13], in [9] and in [10] was inactive. In addition, the compound was classed as inactive in [15] and in [11]. Further, the AC50 (usually the concentration at which the activity in the assay is half-maximal) in experiment [14] was 26.5 µM (active).

For `Nc1cnn(-c2ccccc2)c(=O)c1Cl`, the call in experiment [1], in experiment [2], in experiment [3], in experiment [4], in experiment [5] and in experiment [6] was inactive. Besides, the result in experiment [7], in [13] and in experiment [11] was inactive. Further, the AC50 in experiment [9] was 5.67 µM (active); in experiment [10], 9.27 µM (active).

Regarding `COCC(C)N(C(=O)CCl)c1c(C)csc1C` (stereo unspecified), the AC50 in experiment [1] was 30.4 µM (active); in experiment [2], 35.6 µM (active); in experiment [3], 36.2 µM (active); in experiment [4] it was 8.81 µM (active); in experiment [5], 24.5 µM (active); in experiment [6], 8.24 µM (active). Further, the AC50 in experiment [7] is 30.8 µM (active); in [11], 26.3 µM (active). Also, the compound was classed as inactive in experiment [8], in [12], in experiment [13] and in [9].

`COc1cc(Cl)c(OC)cc1Cl`: the call in experiment [1], in [2], in experiment [3], in [4], in experiment [5] and in experiment [6] was inactive. The compound was called inactive in [8], in experiment [12], in experiment [13] and in experiment [11].

As to `CC1(C)CON(Cc2ccccc2Cl)C1=O`, the outcome in [1], in [2], in experiment [3], in [4], in [5] and in experiment [6] was inactive. The result in [7], in experiment [8], in experiment [12], in experiment [13], in experiment [9] and in [11] was inactive.

On to `CCSC(=O)N1CCCCCC1`, for which the compound was called inactive in experiment [1], in [2], in experiment [3], in experiment [4], in experiment [5] and in [6]. Further, the outcome in experiment [7], in [12] and in [9] was inactive.

`O=C1C2CC=CCC2C(=O)N1SC(Cl)(Cl)Cl` (stereo unspecified): the result in [1], in experiment [2], in experiment [3], in [4], in [5] and in experiment [6] was inactive. Further, the call in [7], in experiment [12], in experiment [13] and in experiment [11] was inactive.

On to `CC1(C)C(C(=O)OC(C#N)c2cccc(Oc3ccccc3)c2)C1(C)C` (stereo unspecified), for which the compound was called inactive in experiment [1], in experiment [2], in experiment [3], in experiment [4], in experiment [5] and in experiment [6]. Moreover, the result in [7], in [8], in [12], in experiment [9] and in [11] was inactive.

The values are drawn from PubChem BioAssay (EPA / NIEHS).
